Source: the supplement of paper PMC6555819

Key:
Test in all cases: PBM binding z-score (relative to random genomic background probes); higher = stronger binding; sequences stand for … in GC…GCGATTGACAGCGTAGAATGAAGG
[1] = system: FXR:RXRa (NR concentration 270 nM, RXRa partner concentration 90 nM)
Procedure, shortened: (§1)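 Random background probes are the reference for binding z-scores. These scores derive from regression-normalized fluorescence on custom Agilent 4×180K protein-binding microarrays incubated 1 h with ligand-free nuclear receptor dimers. Binding was detected with antibodies against each partner (one per run).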

[2] = system: LXRa:RXRa (NR concentration 270 nM, RXRa partner concentration 90 nM)
Procedure, shortened: as §1

[3] = system: LXRa homodimer (NR concentration 270 nM)
Procedure, shortened: as §1

[4] = system: LXRb:RXRa (NR concentration 270 nM, RXRa partner concentration 90 nM)
Procedure, shortened: as §1

[5] = system: LXRb homodimer (NR concentration 270 nM)
Procedure, shortened: as §1

[6] = system: PPARa:RXRa (NR concentration 270 nM, RXRa partner concentration 90 nM)
Procedure, shortened: as §1

[7] = system: PPARg:RXRa (NR concentration 180 nM, RXRa partner concentration 90 nM)
Procedure, shortened: as §1

[8] = system: PPARg:RXRa 270nM:90nM, anti-RXR (NR concentration 270 nM, RXRa partner concentration 90 nM)
Procedure, shortened: as §1

[9] = system: PPARg:RXRa 30nM:10nM, anti-RXR (NR concentration 30 nM, RXRa partner concentration 10 nM)
Procedure, shortened: as §1

[10] = system: PPARg:RXRa 90nM:30nM, anti-RXR (NR concentration 90 nM, RXRa partner concentration 30 nM)
Procedure, shortened: as §1

Sequence | PBM binding z-score [1] | PBM binding z-score [2] | PBM binding z-score [3] | PBM binding z-score [4] | PBM binding z-score [5] | PBM binding z-score [6] | PBM binding z-score [7] | PBM binding z-score [8] | PBM binding z-score [9] | PBM binding z-score [10]
CGTCCAAGGTCATAGGAGGTCAGTGGAGACAGAT | 7.92 | 7.55 | 5.5 | 6.44 | 1.44 | 5.76 | 5.84 | 5.73 | 2.93 | 4.69
AGTCAAAGTTCACTAGGTAACTTAAGATTCAGCT | 5.3 | 5.02 | 3.26 | 3.15 | 1.21 | 4.91 | 6.82 | 6.55 | 3.6 | 5.72
AATACAGGGTCAGCGTAGGCCAGAGTACGCACAG | 5.67 | 4.35 | 0.74 | 2.92 | 0.652 | 4.74 | 4.5 | 3.96 | 0.97 | 2.52
TCTTGTAGATCAAGCAGGTTAAGAATGCCTGAGT | 0.16 | 0.304 | -0.202 | 0.114 | -0.543 | 0.658 | -0.22 | 1.1 | 2.61 | 1.83
ACAGACAGGTGAGTGAAGGTTACTCAGCTGGACG | 0.506 | 0.708 | -0.297 | -0.125 | -0.739 | 0.764 | 0.848 | 0.505 | -0.0853 | 0.0538
TGAATGAGGTTAAGGATCAGGGAACGTGGCGTCG | 1.99 | 1.74 | -0.343 | 1.01 | 0.386 | 3.28 | 3.12 | 4.57 | 2.71 | 4.12
TCTATTAGTTGTTTAGGGCAACCGAAACAGCGGA | 0.479 | 0.468 | 0.25 | 0.727 | 1.15 | 0.938 | -0.0257 | 2.1 | 3.88 | 2.99
AATACAGGGTCACTAGTCCAGAGTAGGTACGAAT | 5.5 | 4.68 | 0.946 | 3.94 | 1.32 | 5.09 | 5.61 | 5.17 | 1.77 | 3.89
ACTATTACTTGACTTAGGGCAACCGATACGACGC | 0.391 | 0.445 | 1.02 | 0.691 | 1.56 | 0.231 | 1.19 | 0.283 | 0.727 | 0.716
CCTACTGGGCCATCAGGTCTTTGATATCAACGTT | -0.207 | -0.321 | -0.21 | -0.159 | -0.568 | 0.508 | 0.773 | 1.66 | 0.0943 | 1.01
GATATTAGTTGAAAGGGCAACCGAATGATTCTCG | 0.693 | 1.12 | 0.566 | 1.26 | 0.285 | 2.63 | 2.9 | 4.65 | 2.47 | 4.54
TCTGCTAGGGCAACGATGGTCAGCTAATCTGCTA | -0.264 | -0.36 | -0.78 | -0.55 | -0.884 | 0.0492 | 0.028 | 0.551 | 1.02 | 0.846
TAGCCTAGGTCACTCAGGGGCCAGTATAGAAAGC | 3.32 | 2.18 | -0.258 | 2 | -0.123 | 3.18 | 2.64 | 2.29 | 0.26 | 1.24
AGAATGAGGTTATTCAGATCAGGGAATTGCGGTC | 2.47 | 1.98 | 0.596 | 1.51 | 0.0526 | 3.31 | 1.58 | 1.96 | 0.851 | 1.27
ACTATTAGTGGACTTAGGGCAACCGATACGACGC | 0.086 | -0.113 | -0.0613 | -0.278 | 0.0908 | -0.455 | 0.923 | 0.348 | 0.284 | 0.211
AATACAGGGTCATCGTGGGCCAGAGTACGCACAG | 7.26 | 6.08 | 2.41 | 4.65 | 0.911 | 5.96 | 6.73 | 5.81 | 2.73 | 4.56
CCTCGTTGGTCAAGGTCACACACGCTATAGGTAC | 4.27 | 4.25 | 2.8 | 3.8 | 1.08 | 4.07 | 2.47 | 3.17 | 0.974 | 2.24
TCTTGTAGATCAGCAGGTTAAGCAAGCTGGCCAA | 0.0214 | 0.292 | -0.676 | 0.24 | -0.51 | 0.793 | -0.47 | 1.26 | 2.15 | 1.62
ATCTCTAGGTAACAAGTTCACTGAAAGAGAGGAC | 1.15 | 1.44 | 1.22 | 1.56 | 0.913 | 2.74 | 2.49 | 2.9 | 1.37 | 2.56
ATCGAACGGTCGAAGGTGAGTATACCCACCCGAA | -0.145 | -0.0927 | -0.458 | -0.384 | -0.206 | 0.517 | 1.03 | 1.22 | 0.0354 | 0.698
TTTATTAGTTGATTAGGGCAACCGAAACAGCGGA | 0.664 | 0.617 | 0.865 | 0.942 | 1.33 | 1.15 | 0.565 | 1.71 | 1.69 | 1.72
TCTTGTAGATCAAGCAGGTTAAGAGAGCCTGAGT | 0.126 | 0.03 | -0.729 | 0.145 | -0.665 | 0.53 | -0.372 | 0.87 | 2.06 | 1.55
ATATGTAGGTTATCGGGCCATTCAGTTTGCGCAT | 0.607 | 1.03 | 0.565 | 0.95 | 0.458 | 3.22 | 5.22 | 4.45 | 1.98 | 3.76
TCATATAGGTAAACAGGTGAAAGTTCGTAAGTTA | 1.01 | 1.3 | 1.04 | 1.4 | -0.228 | 4.15 | 7.28 | 6.52 | 5.93 | 7.06

Sequence | PBM binding z-score [1] | PBM binding z-score [2] | PBM binding z-score [3] | PBM binding z-score [4] | PBM binding z-score [5] | PBM binding z-score [6] | PBM binding z-score [7] | PBM binding z-score [8] | PBM binding z-score [9] | PBM binding z-score [10]
ACTAGTTGGTCAGCTGAGGTCACGCACAATTCGG | 3.89 | 3.8 | 2.33 | 3.79 | 0.387 | 4.12 | 2.12 | 3.28 | 0.707 | 2.16
ATCGAATGGTCGACGAGGTGAGTATACACCGTTT | -0.323 | -0.552 | -0.816 | -0.341 | -0.342 | -0.212 | 0.744 | -0.273 | 0.119 | -0.347
TCTGCTAAGTCAACGATGGTCAGCTAATCTGCTA | -0.531 | -0.432 | -0.993 | -0.553 | -0.721 | -0.269 | -0.51 | 0.278 | 1.33 | 0.924
TCAGACAGGTGAAGGTAAATCAGGTACGCAGTCG | 1.69 | 1.37 | 0.109 | 1.11 | 0.081 | 1.6 | 0.829 | 2.39 | 4.45 | 3.31
CTAACTAGGTCAGAACAGGACAGTGAAGGATGAT | 1.45 | 0.974 | 0.159 | 0.586 | -0.0139 | 3.16 | 6.17 | 4.91 | 2.43 | 4.19
ATACCAATGTGATCGTGAGGTCGTTGATACTAAC | 1.13 | 0.684 | 0.704 | 0.894 | -0.063 | 0.905 | 0.346 | 0.198 | 0.123 | 0.295
ATGGAAAGGTCGACGAGGTGAGTATACACCGTTT | 4.39 | 3.03 | -0.133 | 2.47 | 0.238 | 4.12 | 2.69 | 2.93 | 1.17 | 1.95
GCTGCTAGGTCAACTGATGGTCAGCTCAAGCTCG | 4.04 | 3.02 | 0.195 | 2.03 | 0.0529 | 3.43 | 2.32 | 2.98 | 0.574 | 1.74
CAAACTAGGTCAAGAGGTCAAAGTGCGCTTCCCG | 7.08 | 6.47 | 5.76 | 5.71 | 2.04 | 6.59 | 10.2 | 8.63 | 7.04 | 8.54
TCATGTAGATCAAGCAGGTTAAGAAAGCCTGAGT | 0.865 | 0.684 | -0.0467 | 0.774 | -0.523 | 0.929 | -0.116 | 1.74 | 3.28 | 2.36
CCTTACGGGTCACTGACAGGTGATAGCATTTGGA | 6.8 | 5.19 | 0.411 | 4.32 | -0.315 | 5.68 | 4.86 | 4.97 | 1.83 | 4
TCTTGTTGATCAATAGAGGTTAAGAAAGTGCGCT | 0.549 | 3.17 | 0.564 | 2.1 | 0.134 | 2.02 | -0.0546 | 1.87 | 2.82 | 2.46
ATATGTATGTTAGCTGGGGTCATTCAGACTAGGC | 3.96 | 4.22 | 1.92 | 4.33 | 1.31 | 4.48 | 2.06 | 2.85 | 1.26 | 2.08
GCATATAGGTAATCCAAGGTGAAAGTCCGATTGT | 2.37 | 2.66 | 0.0628 | 0.738 | -0.267 | 1.76 | 1.15 | 1.24 | 0.358 | 0.949
ATCTCTGGGTAACCAAGTTCAGTGAATGCCGAAC | 0.227 | 0.778 | 0.498 | 0.621 | 0.534 | 1.09 | 0.329 | 0.858 | -0.0191 | 0.333
ATCTCTAGGTAACAAGTTCATTGAAAGAGAGGAC | 1.22 | 1.89 | 1.5 | 1.8 | 1.27 | 2.75 | 2.82 | 3.03 | 1.55 | 2.63
GCTGCTAGATCAACTGATGGTCAGCTAAAGCTCG | -0.351 | -0.658 | -0.708 | -0.94 | -1.09 | -0.675 | -0.337 | -0.606 | -0.466 | -0.434
CAGCCTAGGGCAGGGCCAGTATAGGAGGAACGTT | -0.713 | -0.785 | -0.921 | -1.11 | -1.4 | -0.747 | -0.037 | -0.861 | -0.884 | -1.24
CTCGGAAGGTCGTGCTCAGGTGAGTATACCAAAC | 1.88 | 1.55 | -0.00824 | 1.29 | -0.534 | 2.79 | 0.376 | 1.25 | 0.069 | 0.755
ATATGTAGGTTAGCTGGGGACATTCAGACTAGGC | 1.86 | 1.8 | 0.679 | 1.14 | 0.544 | 2.64 | 3.46 | 2.89 | 1.12 | 2.16
ATAGAAAGGTCGACGAGGTGAGTATACACCGTTT | 4.55 | 2.95 | 0.22 | 2.52 | 0.294 | 4.18 | 2.91 | 2.81 | 1.55 | 2.17
CGTCCTAGGTCAAGGTCAGTGAAAGAGACTCGAA | 5.87 | 4.07 | 0.811 | 3.5 | 0.178 | 4.87 | 4.31 | 4.45 | 1.48 | 3.5
CGTCCACGGTCAATGCTAGGTCAGTGAAAGCATT | 0.638 | 1.1 | 0.946 | 0.337 | -0.956 | 0.778 | -0.0965 | 0.186 | -0.646 | -0.669
GCTATTAGTTAAAAGGGCAACCGAATGATTCTCG | 0.183 | 0.439 | 0.409 | 0.624 | -0.5 | 2.02 | 1.84 | 3.45 | 1.77 | 3.13
